A selection: hits, their analogues and other compounds. The true share with any hit is near 3.5%.
FBW7 act = FBW7 E3 ligase activators, primary screen, biochemical, AlphaScreen, human. F-box/WD repeat-containing protein 7 (Homo sapiens), Q969H0. AlphaScreen FBW7–phospho-cyclin E peptide binding, activator screen. normalized activity (activation), % at 26.1 µM. 650,000 tested, 0.13% active; in the data active = normalized activity above about 1.9%;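 also: purified mutant Fbw7 with reduced substrate affinity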
GPR151 activ = activators of human GPR151, primary screen, cell-based, PathHunter beta-arrestin, luminescence; G-protein coupled receptor 151 (Homo sapiens), Q8TDV0; PathHunter beta-arrestin GPR151 cells; activation, % at 11.2 µM; 650,000 tested, 1% active; AID 1508602, 2020; in the data active = activation above about 4.9%
Target sequence (Q8TDV0 whole entry, looked up): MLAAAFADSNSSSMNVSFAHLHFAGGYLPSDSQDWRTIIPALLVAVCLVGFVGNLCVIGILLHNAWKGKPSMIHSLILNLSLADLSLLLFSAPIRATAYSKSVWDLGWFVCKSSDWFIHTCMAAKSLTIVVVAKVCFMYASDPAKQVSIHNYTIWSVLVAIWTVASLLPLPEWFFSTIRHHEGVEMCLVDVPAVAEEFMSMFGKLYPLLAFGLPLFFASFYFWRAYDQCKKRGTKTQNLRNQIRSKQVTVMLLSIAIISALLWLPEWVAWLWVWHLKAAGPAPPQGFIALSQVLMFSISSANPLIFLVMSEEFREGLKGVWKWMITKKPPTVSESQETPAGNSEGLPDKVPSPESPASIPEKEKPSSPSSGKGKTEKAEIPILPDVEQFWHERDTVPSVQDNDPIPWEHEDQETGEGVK
MITF inh = MITF inhibitors, primary screen, biochemical, AlphaScreen, human. 650,000 tested, 0.91% active. AID 1259374, 2018. AlphaScreen MITF homodimerization, bead proximity signal. inhibition, % at 2.6 µM; in the data active = inhibition above about 50%
TEAD-YAP inh = TEAD-YAP interaction inhibition, primary screen, TEAD-YAP interaction inhibitor project, luminescence, HEK-TIYL cells. TEAD-Gal4/YAP UAS-luciferase luminescence. inhibition, % at 9.12 µM. 640,000 tested, 1.4% active. AID 1259422, 2018; in the data active = inhibition above about 32%
MITF confirm = MITF inhibitors, retest of hits, confirmation, biochemical, AlphaScreen, triplicate; shares compounds with MITF inh; AlphaScreen MITF homodimerization, biotin/His-MITF beads; inhibition, % at 2.6 µM; 4,700 tested, 16% active;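 active = inhibition above a cutoff derived from the DMSO control wells, cut at about 28% in these data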;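 also: inhibitors lower the bead chemiluminescence by keeping MITF from dimerizing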
AlphaScreen DR = AlphaScreen optical interference compounds, dose response, counter-screen, biochemical, HTS | shares compounds with MITF inh | AlphaScreen optical interference counterscreen, cell-free | IC50, µM | 480 tested, 6% active | AID 1259373, 2018; call rule not given here
AS interf ctr = AlphaScreen optical interference compounds, counter-screen for MITF inhibitor project, biochemical, triplicate; shares compounds with MITF inh; LysRS AlphaScreen counterscreen, signal interference; inhibition, % at 2.6 µM; 4,700 tested, 7.6% active; AID 1259376, 2018;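 active = inhibition above a cutoff derived from the DMSO control wells, cut at about 30% in these data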
Numbers stand for hits; - = inactive; . = no result given.

SMILES	FBW7 act	GPR151 activ	MITF inh	TEAD-YAP inh	MITF confirm	AS interf ctr	others
CC(C(=O)N1CCCC1)N1CCN(C(c2ccccc2)c2ccccc2)CC1 (configuration not stated)	-	-	85	-	-	-
COc1cc(CN2CCN(Cc3ccc(C(F)(F)F)cc3)CC2)cc2c1OCO2	-	-	61	-	-	37
CC(=O)Nc1ccc(C2=N/C(=C/c3cccc([N+](=O)[O-])c3)C(=O)O2)cc1	-	-	58	-	-	-
COc1ccc(-c2cnc(N3CCC4(CC3)OCCO4)nc2)cc1	-	-	-	-	.	.
CCOC(=O)Cc1[nH]nc2c1C1(C(=O)N(CC)c3ccccc31)C(C#N)=C(N)O2 (configuration not stated)	-	-	60	-	28	-	AlphaScreen DR=-
O=C(c1ccco1)N1CCC(N2CCN(c3ccccc3)CC2)CC1	-	-	-	-	.	.
Cc1ccc(NC(=O)CSc2nncc(=O)[nH]2)cc1Cl	-	-	-	-	.	.
COC(=O)CN(c1ccccn1)S(=O)(=O)c1ccccc1	-	-	61.4	-	-	-
Brc1ccc(CN2CCN(c3ccccn3)CC2)cc1	-	-	53	-	-	-
CC(C)(C)C(=O)COC(=O)[C@@H]1CC(O)CN1S(=O)(=O)c1ccc(F)cc1 (some centres not stated)	-	-	60	-	-	-
Cc1cc(OCCCN2CCN(C)CC2)ccc1C(C)C	-	-	56	-	-	-
O=C1CCCN1c1cccc(NS(=O)(=O)c2cccc3ccccc23)c1	-	-	51	-	-	-
CC(C)Cc1ccc(CN2CCc3nnc(CNC(=O)COc4ccccc4)n3CC2)cc1	-	-	-	-	.	.
Clc1cc2c(c3ncccc13)OCN(CC1CCCO1)C2 (configuration not stated)	-	-	88	-	100	101
Cc1cc(Br)ccc1OCCCCN1CCNCC1	-	-	65.6	-	-	-
NC(=O)CSc1nnnn1Cc1ccccc1	-	-	-	-	.	.
CS(=O)(=O)N1CCN(Cc2ccncc2)CC1	-	-	78.5	-	-	-
O=C1C2C(C(=O)N1c1ccc(Br)cc1[N+](=O)[O-])C1C=CC2C12CC2 (configuration not stated)	-	-	-	-	.	.
O=[N+]([O-])c1ccccc1/C=C/CN1CCN(Cc2ccc3c(c2)OCO3)CC1	-	-	59.0	-	-	-
CCOC(=O)c1c(NC(=O)c2ccccc2)sc(C(=O)Nc2cccc(Cl)c2)c1C	-	-	-	-	.	.
c1ccc(C(NCc2cccnc2)c2ccccc2)cc1	-	-	86	-	-	-
CCNc1nc(OC)nc(Oc2ccc(C(=O)OCC)cc2)n1	-	-	-	-	.	.
CCOCCCNC(=O)c1csc2c1CCCC2	-	-	-	-	.	.
C(=C\c1ncc2ccccn12)/c1ccccc1	-	-	56	-	-	-
COC(=O)C1=C(C(=O)OC)SC(=C2C(=S)C(C)(C)N(C(=O)c3ccccc3)c3ccc(C)cc32)S1	-	-	-	-	.	.
SMILES	FBW7 act	GPR151 activ	MITF inh	TEAD-YAP inh	MITF confirm	AS interf ctr	others
Cc1cc(C)c(OCCCNCCN(C)C)c(Br)c1	-	-	55	-	-	-
CC(C)(C)c1csc(CN2CCN(CC(=O)Nc3ccc4c(c3)OCO4)CC2)n1	-	-	79.5	-	-	-
CC1CC(=O)c2cnc(N3CCN(c4ccccc4)CC3)nc2C1 (configuration not stated)	-	-	-	-	.	.
COc1ccc(OC)c(CN2CCN(Cc3cccn3C)CC2)c1	-	-	63	-	-	-
O=C(CN1C(=O)c2ccc([N+](=O)[O-])cc2C1=O)Nc1ccccc1O	-	-	-	-	.	.
COc1cc(/C=C2\C(C)=C([N+](=O)[O-])CS2(=O)=O)ccc1O	-	-	87	-	76	-	AlphaScreen DR=-
CCN(CC)c1ccc(Nc2nc(-c3c(C)nc4ccccn34)cs2)cc1	-	-	-	-	.	.
CCOc1ccccc1N1CCN(C(=O)C2CCNCC2)CC1	-	-	58	-	-	-
CCOc1nc(OCC)nc(Oc2ccc([N+](=O)[O-])cc2)n1	-	-	-	-	.	.
Fc1cccc(F)c1Nc1ccc(Br)cn1	-	-	-	-	.	.
O=C(COc1ccc2ccccc2c1)Nc1ccc(I)c(C(=O)O)c1	-	-	-	-	.	.
COC(=O)C(=O)Nc1nnc(C2CCCC2)s1	-	-	79	-	-	-
CC1CCCN(C(=O)C2CCN(Cc3cccc4ccccc34)CC2)C1 (configuration not stated)	-	-	-	-	.	.
O=C(CCCC(=O)OCC(=O)c1ccccc1)Nc1ccccc1	-	-	-	-	.	.
CC(c1ccco1)N(C(=O)C1CC1)c1ccccn1 (configuration not stated)	-	-	-	-	.	.
Cc1cc(C)nc(N2CCC(N(CCN(C)C)C(=O)NC(C)C)CC2)n1	-	-	-	-	.	.
COc1cc(OC)c(OC)cc1CN1CCN(C2CCCCC2)CC1	-	-	67	-	-	-
CCOc1ccccc1C1C(C#N)=C(SCC(=O)Nc2c(C)cc(C)cc2C)NC2=C1C(=O)CCC2 (configuration not stated)	-	-	-	-	.	.
OC1CCN(c2cc(-c3cccnc3)nc(-c3ccccc3)n2)CC1	-	-	71.4	-	-	-
c1cc(Nc2ccc3nc[nH]c3c2)cc(Nc2ccc(N3CCOCC3)cc2)n1	-	-	-	-	.	.
Cc1ccc(C(C)C)c(OCCN(C)C)c1	-	-	53.7	-	-	-
Cc1cc(OCCN2CCOCC2)ccc1[N+](=O)[O-]	-	-	60	-	-	-
Cc1ccc2[nH]c(C)c(CCNC(=O)c3cccc([N+](=O)[O-])c3)c2c1	-	-	74	-	-	-
O=C(CN1CCCCCC1)NC(c1ccccc1)c1ccccc1	-	-	54	-	-	-
c1ccc2cc(CN3CCSCC3)ccc2c1	-	-	57	-	-	-
SMILES	FBW7 act	GPR151 activ	MITF inh	TEAD-YAP inh	MITF confirm	AS interf ctr	others
O=C1c2ccccc2C(=O)C1c1nc2c(oc3ccccc32)s1	-	-	-	-	.	.
CN(C)C(=O)CSc1nnc(-c2ccc3c(c2)OCO3)n1C	-	-	-	-	.	.
CC(C)NC(=O)Cn1nnc2ccccc2c1=O	-	-	-	-	.	.
Cc1ccc(S(=O)(=O)N2CCCC(c3nnc(C)s3)C2)c(C)c1 (configuration not stated)	-	-	-	-	.	.
COc1cc(Nc2cc(C)nc(Nc3cccnc3)n2)cc(OC)c1OC	-	-	-	-	.	.
COc1ccc2c(c1)C(C)=CC(C)(C)N2C(N)=S	-	-	72	-	65	54
Cc1cnn(-c2ccccc2)c(=O)c1N(C)C	-	-	-	-	.	.

Source: PubChem BioAssay (The Scripps Research Institute Molecular Screening Center)
